From PubChem BioAssay (Tox21)
Inconclusive results are not listed. Calls of active or inactive are those of the source. Calls come from the whole dose curve; as a rule, active = well fitted cell-killing curve with a large enough effect in the repeat runs; inconclusive = weak or mixed curves, or effect the other way; inactive = no such curve, though single readings can be large or run the other way.

test: qHTS assay to identify small molecule antagonists of the retinoid-related orphan receptor gamma (ROR-gamma) signaling pathway - cell viability counter screen (AID 1159520); conditions: Tet-on RORgamma CHO cells viability, ATP luminescence, 16 h; series mostly up to 92.4 µM; activity, negative = cytotoxicity: at the top concentration; note: nearly all actives have a fitted effect of over 50% in size
Description: U.S. Tox21 Program National Center for Advancing Translational Sciences [NCATS] NIH Chemical Genomics Center [NCGC] U.S. Environmental Protection Agency [EPA] National Institutes of Environmental Health Sciences [NIEHS] National Toxicology Program [NTP] U.S. Food and Drug Administration [FDA] Tox21 Assay Overview: Nuclear steroid hormone receptors are involved in many biological processes including inflammatory responses, cell proliferation, and apoptosis. Environmental factors or compounds disrupting these nuclear receptor pathways and gene expression may promote susceptibility to immunotoxicants and autoimmune diseases. One important group of these expression factors are the retinoid-related orphan receptors. To assess compounds that may interfere with the retinoid-related orphan receptor gamma (ROR-gamma) transcription factor, a cell-based luciferase assay was used. The CHO cell-based assay utilizes a TET-inducible ROR expression factor and ROR response element-LUC reporter gene. Reporter gene activity was induced using Doxycycline Hyclate and measured after 16 hr incubation. Tet-on ROR gamma CHO cells were used to screen against the Tox21 10K compound library for cytotoxicity by measuring the viability of the cells based on the quantitation of the ATP.
Tox21 Assay Protocol Summary: Tet-on ROR gamma CHO cells were dispensed at 1,000 cells in 4 uL of culture medium per well into white wall/solid bottom 1536-well plates using a Multidrop Combi (Thermo Scientific, Waltham, MA) dispenser. Following incubation at 37 C and 5% CO2 for 4 hr, 23 nL of compounds dissolved in DMSO, positive controls or DMSO only were transferred by a Pintool station (Kalypsys, San Diego, CA) and after 2 hr incubation at 37 C, one ul of 1 uM (final concentration) of Doxycycline Hyclate was added to all the wells by using a Flying Reagent Dispenser (FRD) (Aurora Discovery, San Diego, CA). After 16 hr incubation at 37 C and 5% CO2, 5 uL of CellTiter-Glo reagent (Promega Corporation, Madison, WI) was added to each assay plate using FRD. After 30 min incubation at room temperature, luminescence was quantified on a ViewLux plate reader (Perkin Elmer, Waltham, MA).
% is set by controls: 0 for no effect and ±100 for the full control effect.

Row | Compound | activity, negative = cytotoxicity
1 | NCCOS(=O)(=O)O | 3% (inactive)
2 | CC(C)NCC(O)c1ccc([N+](=O)[O-])cc1 (stereo not given) | 6.03% [at 42.5 µM] (inactive)
3 | CN(C)C1CCCCC1 | -10% (inactive)
4 | O=C(O)CBr | -7.49% (inactive)
5 | CC[C@@H](CO)NC(=O)[C@@H]1C=C2c3cccc4[nH]cc(c34)C[C@H]2N(C)C1 | -1.84% [at 42.5 µM] (inactive)
6 | CC(=O)OCC1=C(C(=O)O)N2C(=O)[C@@H](N)[C@H]2SC1 | 5.7% [at 19 µM] (inactive)
7 | CCOC(=O)COc1ccc(Cl)cc1Cl | 7.11% (inactive)
8 | Cc1cccc2sc3nncn3c12 | -2.32% (inactive)
9 | [P]#[In] | 2.53% (inactive)
10 | CCCC(C)C1(CC)C(=O)N=C(S)NC1=O (stereo not given) | 2.79% [at 42.5 µM] (inactive)
11 | CN(C)C(=O)Oc1cc(OC(=O)N(C)C)cc(C(O)CNC(C)(C)C)c1 (stereo not given) | -1.07% [at 42.5 µM] (inactive)
12 | O=C(O)C(Cl)Br (stereo not given) | 2.7% (inactive)
13 | O=C(O)c1c(Cl)ccc2cc(Cl)cnc12 | 0.819% (inactive)
14 | C=CC=O | -6.2% (inactive)
15 | CCC(C(N)=O)N1CCCC1=O (stereo not given) | 0.991% [at 42.5 µM] (inactive)
16 | C[C@H]1CCCC(=O)CCC/C=C/c2cc(O)cc(O)c2C(=O)O1 | -16.8% [at 42.5 µM] (inactive)
17 | CCCCCCCCSC(=O)Oc1cc(Cl)nnc1-c1ccccc1 | -1.48% (inactive)
18 | ClCCCCCCCl | 8.14% (inactive)
19 | CCOc1cc(OP(=S)(OC)OC)nc(CC)n1 | 6.96% (inactive)
20 | CNC(=O)NC(O)C(Cl)(Cl)Cl (stereo not given) | 0.614% [at 42.5 µM] (inactive)

Row | Compound | activity, negative = cytotoxicity
21 | COc1ccc2c(C(=O)c3ccc(Cl)cc3)c(C)n(CC(=O)O)c2c1 | -2.61% [at 42.5 µM] (inactive)
22 | COc1cccc([C@@]2(O)CCCC[C@@H]2CN(C)C)c1 | 2.35% [at 42.5 µM] (inactive)
23 | CCC(=O)c1ccc(Cl)cc1 | -5.49% (inactive)
24 | CCOP(=S)(OCC)SCCl | 0.474% (inactive)
25 | CC[C@H](O)C(C[C@H](C)N(C)C)(c1ccccc1)c1ccccc1 | -1.22% (inactive)
26 | CCN1CCCC1CNC(=O)C(O)(c1ccccc1)c1ccccc1 (stereo not given) | 5.73% [at 42.5 µM] (inactive)
27 | CCOC(=O)CC(SP(=S)(OC)OC)C(=O)OCC (stereo not given) | -0.483% [at 42.5 µM] (inactive)
28 | COP(=O)(OC)O/C(C)=C/C(=O)N(C)C | 7.36% (inactive)
29 | NCC1(CC(=O)O)CCCCC1 | 6.23% [at 42.5 µM] (inactive)
30 | CC[C@@H](CO)NC(=O)[C@@H]1C=C2c3cccc4c3c(cn4C)C[C@H]2N(C)C1 | -1.07% [at 42.5 µM] (inactive)
31 | CC(C)c1ccc(O)cc1 | -0.456% (inactive)
32 | COc1ccc(C=O)cc1O | 7.27% (inactive)
33 | CC#Cc1cc(C)nc(Nc2ccccc2)n1 | -12.9% (inactive)
34 | N#CN | 8.28% [at 240 µM] (inactive)
35 | C=C1CC[C@@]2(O)[C@H]3Cc4ccc(O)c5c4[C@@]2(CCN3CC2CC2)[C@H]1O5 | 6.15% [at 42.5 µM] (inactive)
36 | CC(=NC#N)N(C)Cc1ccc(Cl)nc1 | 3.86% (inactive)
37 | [O-][Br+2]([O-])O | -0.49% [at 42.5 µM] (inactive)
38 | CCOC1Oc2ccc(OS(C)(=O)=O)cc2C1(C)C (stereo not given) | -0.0402% (inactive)
39 | Cc1ccc2c(c1)C1CN(C)CCC1N2 (stereo not given) | 3.75% [at 19 µM] (inactive)
40 | CC(C)(C)NC[C@H](O)c1ccc(O)cc1Cl | 0.778% [at 42.5 µM] (inactive)
